PubChem BioAssay (EPA / NIEHS)
The source made the active and inactive calls. Rule for the calls: active = hit-call score of the fitted dose curve at least 0.9, where 1 is the maximum; inactive = score below 0.9.

What was measured:
[1] = read-out: Thrombomodulin, THBD (gene 7056); assay: BSK_CASM3C_Thrombomodulin: BioMAP Diversity Plus: CASM3C Assay for Thrombomodulin Biomarker Activity (AID 2283051); details: primary human coronary artery smooth muscle cells; actives raise or lower the signal;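 note: thrombomodulin protein level measured by ELISA 24 h after dosing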
[2] = read-out: Tissue Factor, F3 (gene 2152); assay: BSK_CASM3C_TissueFactor: BioMAP Diversity Plus: CASM3C Assay for Tissue Factor Biomarker Activity (AID 2283052); details: primary human coronary artery smooth muscle cells; actives raise or lower the signal;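 note: cell surface tissue factor protein level read by ELISA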
[3] = read-out: Urokinase-type plasminogen activator receptor (uPAR), PLAUR (gene 5329); assay: BSK_CASM3C_uPAR: BioMAP Diversity Plus: CASM3C Assay for Urokinase-type plasminogen activator receptor (uPAR) Biomarker Activity (AID 2283054); details: primary human coronary artery smooth muscle cells; actives raise or lower the signal;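 note: cell-surface uPAR protein level quantified by ELISA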
[4] = read-out: Vascular cell adhesion molecule 1 (VCAM1), VCAM1 (gene 7412); assay: BSK_CASM3C_VCAM1: BioMAP Diversity Plus: CASM3C Assay for Vascular cell adhesion molecule 1 (VCAM1) Biomarker Activity (AID 2283055); details: primary human coronary artery smooth muscle cells; actives raise or lower the signal;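 note: VCAM-1 protein level quantified by ELISA on the cells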
[5] = read-out: Collagen III, COL3A1 (gene 1281); assay: BSK_hDFCGF_CollagenIII: BioMAP Diversity Plus: hDFCGF Assay for Collagen III Biomarker Activity (AID 2283056); details: primary human foreskin fibroblasts; actives raise or lower the signal
How it was run: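 hDFCGF primary human dermal fibroblasts; 24 h chemical exposure; collagen III by ELISA; bidirectional curve fit vs DMSO baseline (gain or loss of signal).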

[6] = read-out: Epidermal growth factor receptor (EGFR), EGFR (gene 1956); assay: BSK_hDFCGF_EGFR: BioMAP Diversity Plus: hDFCGF Assay for Epidermal growth factor receptor (EGFR) Biomarker Activity (AID 2283057); details: primary human foreskin fibroblasts; actives raise or lower the signal
How it was run: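 hDFCGF system, primary human foreskin fibroblasts; compound 24 h; EGFR measured by ELISA; DMSO = negative control/baseline; bidirectional fitting.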

[7] = read-out: Interleukin-8 (IL8), CXCL8 (gene 3576); assay: BSK_hDFCGF_IL8: BioMAP Diversity Plus: hDFCGF Assay for Interleukin-8 (IL8) Biomarker Activity (AID 2283058); details: primary human foreskin fibroblasts; actives raise or lower the signal
How it was run: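 ELISA read-out of IL-8 from primary human foreskin fibroblast cultures taken 24 h after dosing; values are bidirectional fits relative to DMSO vehicle.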

[8] = BSK_hDFCGF_Proliferation: Cell Proliferation Assessment in the BioMAP Diversity Plus: hDFCGF Assay (AID 2283059); details: primary human foreskin fibroblasts;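 note: curves fitted for both rise and fall of signal versus DMSO baseline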
How it was run: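 Steps: dose primary human dermal fibroblasts (foreskin); […] fix in 10% TCA; stain with 0.1% SRB; read 560 nm; fit gain or loss of signal against DMSO.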

[9] = read-out: Macrophage colony-stimulating factor (MCSF), CSF1 (gene 1435); assay: BSK_hDFCGF_MCSF: BioMAP Diversity Plus: hDFCGF Assay for Macrophage colony-stimulating factor (MCSF) Biomarker Activity (AID 2283060); details: primary human foreskin fibroblasts; actives raise or lower the signal
How it was run: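 ELISA read-out of M-CSF in human dermal foreskin fibroblast cultures, 24 h after chemical dosing; gain or loss of signal fitted bidirectionally relative to DMSO baseline.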

SMILES | AC50 [1] | outcome [2] | outcome [3] | outcome [4] | outcome [5] | outcome [6] | outcome [7] | AC50 [8] | AC50 [9] | outcome [1] | outcome [8] | outcome [9] | AC50 [5] | AC50 [3] | AC50 [4] | AC50 [6] | AC50 [7]
Cc1c(COC(=O)[C@@H]2[C@H](/C=C(\Cl)C(F)(F)F)C2(C)C)cccc1-c1ccccc1 | 18.1 µM (active) | inactive | inactive | inactive | inactive | inactive | inactive | 16.9 µM (active) | 3.97 µM (active) | – | – | – | – | – | – | – | –
CC1(C)C(C=C(Cl)Cl)C1C(=O)OC(C#N)c1cccc(Oc2ccccc2)c1 (stereo unspecified) | – | inactive | inactive | inactive | inactive | inactive | inactive | – | – | inactive | inactive | inactive | – | – | – | – | –
CC(C)NC(=O)N1CC(=O)N(c2cc(Cl)cc(Cl)c2)C1=O | – | inactive | inactive | inactive | – | inactive | inactive | – | – | inactive | inactive | inactive | 0.702 µM (active) | – | – | – | –
CNC(=O)N(C)c1nnc(C(C)(C)C)s1 | – | inactive | inactive | inactive | inactive | inactive | inactive | – | – | inactive | inactive | inactive | – | – | – | – | –
COc1cc(OC)nc(NC(=O)NS(=O)(=O)c2ncccc2OCC(F)(F)F)n1 | – | inactive | inactive | inactive | inactive | inactive | inactive | – | – | inactive | inactive | inactive | – | – | – | – | –
CCN(CC)c1nc(C)cc(OP(=S)(OC)OC)n1 | 20 µM (active) | inactive | inactive | inactive | inactive | inactive | inactive | 20 µM (active) | 14.6 µM (active) | – | – | – | – | – | – | – | –
COP(=O)(OC)O/C(C)=C/C(=O)N(C)C | – | inactive | inactive | inactive | inactive | inactive | inactive | – | – | inactive | inactive | inactive | – | – | – | – | –
Clc1cccc(C(Cl)(Cl)Cl)n1 | – | inactive | inactive | inactive | inactive | inactive | inactive | – | – | inactive | inactive | inactive | – | – | – | – | –
O=C(Nc1ccccc1-c1ccc(Cl)cc1)c1cccnc1Cl | – | inactive | inactive | inactive | inactive | inactive | inactive | – | – | inactive | inactive | inactive | – | – | – | – | –
COc1ccc(-c2ccccc2)cc1NNC(=O)OC(C)C | – | inactive | inactive | inactive | inactive | inactive | inactive | – | – | inactive | inactive | inactive | – | – | – | – | –
Nc1c(Cl)c(Cl)nc(C(=O)O)c1Cl | – | inactive | inactive | inactive | inactive | inactive | inactive | – | – | inactive | inactive | inactive | – | – | – | – | –
COC(=O)c1c(C(F)F)nc(C(F)(F)F)c(C2=NCCS2)c1CC(C)C | 18 µM (active) | inactive | inactive | inactive | inactive | inactive | inactive | – | – | – | inactive | inactive | – | – | – | – | –
CCC(C)n1c(=O)[nH]c(C)c(Br)c1=O (stereo unspecified) | – | inactive | inactive | inactive | inactive | inactive | inactive | – | – | inactive | inactive | inactive | – | – | – | – | –
Nc1c(Cl)c(F)nc(OCC(=O)O)c1Cl | – | inactive | inactive | inactive | inactive | inactive | inactive | – | – | inactive | inactive | inactive | – | – | – | – | –
CCCCOCN(C(=O)CCl)c1c(CC)cccc1CC | 5.46 µM (active) | inactive | – | – | – | – | – | 15.2 µM (active) | 16.5 µM (active) | – | – | – | 12.2 µM (active) | 29.3 µM (active) | 24.2 µM (active) | 33.3 µM (active) | 31.4 µM (active)
CC(C)Nc1nc(Cl)nc(NC(C)C)n1 | – | inactive | – | inactive | inactive | inactive | inactive | – | – | inactive | inactive | inactive | – | 13.6 µM (active) | – | – | –
CN/C(=N\[N+](=O)[O-])NCc1cnc(Cl)s1 | – | inactive | inactive | inactive | inactive | inactive | inactive | – | – | inactive | inactive | inactive | – | – | – | – | –
CO/N=C(/C1=NOCCO1)c1ccccc1Oc1ncnc(Oc2ccccc2Cl)c1F | – | inactive | inactive | inactive | inactive | inactive | inactive | 26.7 µM (active) | – | inactive | – | inactive | – | – | – | – | –
CC1(C)C(C(=O)OC(C#N)c2cccc(Oc3ccccc3)c2)C1(C)C (stereo unspecified) | 16 µM (active) | inactive | inactive | inactive | inactive | inactive | inactive | 8.2 µM (active) | – | – | – | inactive | – | – | – | – | –
